Values joined by “and” are separate entries in the source; they are usually repeats but may differ in a detail not shown here. Equal entries are not always repeated. This is part of a sample that, as a whole, favours compounds with a hit. Of some 83,000 tested, about 20% had one in any assay.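 The endpoint reported here, percent growth, reads 100 for growth as untreated, 0 for no net growth and -100 for all cells dead.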 Some compounds were tested as several samples or in several runs, with calls that do not always agree. Active and inactive are the calls of the source. The calls were made as follows: active = growth percent below 10; inactive = the rest.
How the values were obtained:
Assay in all cases: NCI-60 one-dose screen, 48 h (100 = growth as untreated, 0 = no growth, -100 = all killed)
DU-145 prostate = system: DU-145 prostate
K-562 leukemia = system: K-562 leukemia
MALME-3M melanoma = system: MALME-3M melanoma
MDA-MB-231 breast = system: MDA-MB-231 breast
RXF 393 renal = system: RXF 393 renal
SF-268 CNS = system: SF-268 CNS
SF-295 CNS = system: SF-295 CNS
SF-539 CNS = system: SF-539 CNS
UACC-257 melanoma = system: UACC-257 melanoma
M14 melanoma = system: M14 melanoma

Measured: growth

N#C/C(=C1C=C/C(=N/O)C(Br)=C/1)c1ccccc1
active: DU-145 prostate; 10 µM unless noted -13.1% | K-562 leukemia; 10 µM unless noted 9.55% | SF-295 CNS; 10 µM unless noted -8.83% | SF-539 CNS; 10 µM unless noted -26%
inactive: MALME-3M melanoma; 10 µM unless noted 67.4% | MDA-MB-231 breast; 10 µM unless noted 28.1% | RXF 393 renal; 10 µM unless noted 17% | SF-268 CNS; 10 µM unless noted 18.8% | UACC-257 melanoma; 10 µM unless noted 44.1%

O=C(O)C1C2C=CC(C2)C1C(=O)O (centres undefined)
inactive: DU-145 prostate; 10 µM unless noted 113% and 33% and 117% | K-562 leukemia; 10 µM unless noted 107% and 21.5% and 95.5% | MALME-3M melanoma; 10 µM unless noted 109% and 70% | MDA-MB-231 breast; 10 µM unless noted 101% and 66.9% and 124% | RXF 393 renal; 10 µM unless noted 116% and 38.8% and 96.9% | SF-268 CNS; 10 µM unless noted 115% and 38.7% and 105% | SF-539 CNS; 10 µM unless noted 113% and 27.8% and 99.6% | UACC-257 melanoma; 10 µM unless noted 99.8% and 35.6% and 97.9%
101% (inactive) and 9.77% (active): SF-295 CNS; 10 µM unless noted

CC#C[C@]1(O)CC[C@H]2[C@@H]3CCC4=CC(=O)CCC4=C3[C@@H](c3ccc4c(c3)OCO4)C[C@@]21C
inactive: DU-145 prostate; 10 µM 101% | K-562 leukemia; 10 µM 83% | MALME-3M melanoma; 10 µM 97.8% | MDA-MB-231 breast; 10 µM 62.1% | RXF 393 renal; 10 µM 69.5% | SF-268 CNS; 10 µM 71.3% | SF-295 CNS; 10 µM 58.5% | SF-539 CNS; 10 µM 75% | UACC-257 melanoma; 10 µM 90.1% | M14 melanoma; 10 µM 81.9%
active: DU-145 prostate; 100 µM -13.9% | K-562 leukemia; 100 µM 1.72% | MALME-3M melanoma; 100 µM -29.8% | MDA-MB-231 breast; 100 µM -42.9% | RXF 393 renal; 100 µM -50.7% | SF-268 CNS; 100 µM -4.41% | SF-295 CNS; 100 µM -41.1% | SF-539 CNS; 100 µM -58.8% | UACC-257 melanoma; 100 µM -38.7% | M14 melanoma; 100 µM -53.8%

O=S(=O)(Nc1ccccc1)C1CCCCC1
inactive: DU-145 prostate; 10 µM unless noted 108% and 113% | K-562 leukemia; 10 µM unless noted 97.6% and 93.8% | MALME-3M melanoma; 10 µM unless noted 121% and 123% | MDA-MB-231 breast; 10 µM unless noted 106% and 105% | RXF 393 renal; 10 µM unless noted 120% and 118% | SF-268 CNS; 10 µM unless noted 99% and 114% | SF-295 CNS; 10 µM unless noted 105% and 110% | SF-539 CNS; 10 µM unless noted 109% and 95.4% | UACC-257 melanoma; 10 µM unless noted 108% and 107%

Clc1nc(Oc2ccccc2)nc(-c2cn(-c3ccccc3)c3ccccc23)n1
inactive: DU-145 prostate; 10 µM unless noted 76.7% | K-562 leukemia; 10 µM unless noted 36.9% | MALME-3M melanoma; 10 µM unless noted 85.7% | MDA-MB-231 breast; 10 µM unless noted 40% | RXF 393 renal; 10 µM unless noted 42.9% | SF-268 CNS; 10 µM unless noted 28.3% | SF-295 CNS; 10 µM unless noted 86.2% | SF-539 CNS; 10 µM unless noted 91.1% | UACC-257 melanoma; 10 µM unless noted 93.6%

CCCCCCCCCCCCCCCc1ccc(Cl)c(O)c1Cl (tested in a mixture with another compound)
inactive: DU-145 prostate; 0.25 µM 18.4% | DU-145 prostate; 10 µM 106% | K-562 leukemia; 0.25 µM 30.5% | K-562 leukemia; 10 µM 92.3% | MALME-3M melanoma; 0.25 µM 22.7% | MALME-3M melanoma; 10 µM 100% | MDA-MB-231 breast; 0.25 µM 59.1% | MDA-MB-231 breast; 10 µM 97.9% | RXF 393 renal; 0.25 µM 60.3% | RXF 393 renal; 10 µM 106% | SF-268 CNS; 0.25 µM 31.4% | SF-268 CNS; 10 µM 94.9% | SF-295 CNS; 0.25 µM 29.1% | SF-295 CNS; 10 µM 109% | SF-539 CNS; 0.25 µM 15.9% | SF-539 CNS; 10 µM 103% | UACC-257 melanoma; 0.25 µM 52.1% | UACC-257 melanoma; 10 µM 80.7% | M14 melanoma; 0.25 µM 41% | M14 melanoma; 10 µM 92.2%

CCC(C)C1(C2CCCC2)NC(=O)NC1=O (centres undefined)
inactive: DU-145 prostate; 10 µM unless noted 121% | K-562 leukemia; 10 µM unless noted 99.3% | MALME-3M melanoma; 10 µM unless noted 114% | MDA-MB-231 breast; 10 µM unless noted 101% and 94.3% | RXF 393 renal; 10 µM unless noted 106% and 127% | SF-268 CNS; 10 µM unless noted 103% and 107% | SF-295 CNS; 10 µM unless noted 117% and 93.9% | SF-539 CNS; 10 µM unless noted 104% and 96.6% | UACC-257 melanoma; 10 µM unless noted 94.9% and 101%

CCN(CC)CCNc1ccc(C)c2sc3ccccc3c(=O)c12 (tested in a mixture with another compound)
-9.22% (active) and 16.4% (inactive): RXF 393 renal; 10 µM unless noted
0.322% (active) and 13.3% (inactive): K-562 leukemia; 10 µM unless noted
inactive: DU-145 prostate; 10 µM unless noted 36% and 39.4% | MALME-3M melanoma; 10 µM unless noted 30.9% and 48.2% | MDA-MB-231 breast; 10 µM unless noted 18.3% and 24.8% | SF-268 CNS; 10 µM unless noted 36.2% and 24.3% | SF-295 CNS; 10 µM unless noted 35.4% and 40.9% | SF-539 CNS; 10 µM unless noted 38.6% and 32%
active: UACC-257 melanoma; 10 µM unless noted -52.9% and -51.9%
